The values below come from PubChem BioAssay (EPA / NIEHS).

Results filed as inconclusive are left out. Calls of active or inactive are those of the source. Rule for the calls, unless noted: active = hit-call score of the fitted dose curve at least 0.9, where 1 is the maximum; inactive = score below 0.9.

The target in assay [1] is human Retinoid X Receptor beta (RXRb), RXRB (gene 6257) (UniProt P28702). The assay can be described thus: ATG_RXRb_TRANS: Attagene TRANS-FACTORIAL HepG2 Assay for human Retinoid X Receptor beta (RXRb) (AID 2283013; active = hit-call score of the fitted dose curve at least 0.9, where 1 is the maximum). A digest of the protocol:
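Readout is reporter transcript induction after 24 h dosing. It is measured by RT-PCR of total RNA followed by fluorescent capillary electrophoresis. HepG2 liver cells carry transfected multiple reporter units driven by an exogenous RXRb-Gal4 fusion; activity is relative to DMSO.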

In assay [2] the target is human Thyroid Receptor alpha (THRa1), THRA (gene 7067) (UniProt P10827). The assay can be described thus: ATG_THRa1_TRANS: Attagene TRANS-FACTORIAL HepG2 Assay for human Thyroid Receptor alpha (THRa1) (AID 2283014; active = hit-call score of the fitted dose curve at least 0.9, where 1 is the maximum). A digest of the protocol: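 Measured here is mRNA from a GAL4-UAS reporter in transfected HepG2 cells carrying a Gal4-fused receptor, 24 h post-dose. DMSO served as negative control and baseline.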
Sequence of human Thyroid Receptor alpha (THRa1), THRA (gene 7067) (P10827 whole entry, looked up, the tested form may be a part): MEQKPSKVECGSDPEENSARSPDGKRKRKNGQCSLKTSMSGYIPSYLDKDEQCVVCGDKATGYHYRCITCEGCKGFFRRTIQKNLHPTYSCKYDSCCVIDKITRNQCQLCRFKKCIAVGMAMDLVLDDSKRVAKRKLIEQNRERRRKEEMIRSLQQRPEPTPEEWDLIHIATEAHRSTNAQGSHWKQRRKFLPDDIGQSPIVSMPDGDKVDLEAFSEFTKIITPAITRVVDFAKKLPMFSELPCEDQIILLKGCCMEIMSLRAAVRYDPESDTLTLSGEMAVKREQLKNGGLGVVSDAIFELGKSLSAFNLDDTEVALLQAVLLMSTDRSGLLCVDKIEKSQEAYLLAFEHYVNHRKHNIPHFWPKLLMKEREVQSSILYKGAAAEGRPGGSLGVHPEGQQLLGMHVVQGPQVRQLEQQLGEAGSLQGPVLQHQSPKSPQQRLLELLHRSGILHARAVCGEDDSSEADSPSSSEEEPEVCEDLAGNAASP

Read-out in assay [3]: E-selectin (Homo sapiens) (UniProt P16581)
The assay can be described thus: BSK_3C_Eselectin: BioMAP Diversity Plus: 3C Assay for Eselectin Biomarker Activity (AID 2283015).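 For outcome: cell surface E-selectin protein quantified by ELISA 24 h after dosing.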 As to conditions: primary human endothelial cells (HUVEC); actives raise or lower the signal. A digest of the protocol:
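Endpoint derived by bidirectional fitting against DMSO vehicle; signal is ELISA-detected E-selectin from primary HUVEC at 24 h post-dosing, with parallel SRB staining (0.1% SRB, 560 nm) flagging cytotoxicity.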

Read-out in assay [4]: Interleukin-1 alpha (IL1a), IL1A (gene 3552)
The assay can be described thus: BSK_BE3C_IL1a: BioMAP Diversity Plus: BE3C Assay for Interleukin-1 alpha (IL1a) Biomarker Activity (AID 2283016). To be noted: primary human bronchial epithelial cells; actives raise or lower the signal. A digest of the protocol: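 IL-1a measured by ELISA after 24 h treatment of human primary bronchial epithelial cells, with gain or loss of signal fitted versus DMSO. Parallel cultures stained with SRB gauge overt cytotoxicity.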

Read-out in assay [5]: Monocyte Chemoattractant Protein-1 (MCP1), CCL2 (gene 6347)
The assay can be described thus: BSK_3C_MCP1: BioMAP Diversity Plus: 3C Assay for Monocyte Chemoattractant Protein-1 (MCP1) Biomarker Activity (AID 2283017). As to conditions: primary human endothelial cells (HUVEC); actives raise or lower the signal. A digest of the protocol: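 Using human vascular primary endothelium, researchers measured MCP-1 by ELISA 24 h after treatment, with DMSO serving as negative control for bidirectional fitting.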

Read-out in assay [6]: Monocyte Chemoattractant Protein-1 (MCP1), CCL2 (gene 6347)
The assay can be described thus: BSK_4H_MCP1: BioMAP Diversity Plus: 4H Assay for Monocyte Chemoattractant Protein-1 (MCP1) Biomarker Activity (AID 2283018). As to conditions: primary human endothelial cells (HUVEC); actives raise or lower the signal. A digest of the protocol:
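ELISA of MCP-1 (CCL2) 24 h after chemical dosing of HUVEC in the BioMAP 4H system. Gain or loss versus DMSO fitted; parallel SRB staining (560 nm) tracked overt cytotoxicity.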

Read-out in assay [7]: Human Leukocyte Antigen - DR isotype (HLADR), HLA-DRA (gene 3122)
The assay can be described thus: BSK_3C_HLADR: BioMAP Diversity Plus: 3C Assay for Human Leukocyte Antigen - DR isotype (HLADR) Biomarker Activity (AID 2283019). As to conditions: primary human endothelial cells (HUVEC); actives raise or lower the signal. The method, boiled down:
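Compound added to primary HUVEC cultures, 24 h incubation, then HLA-DR determined by ELISA; endpoint derived by bidirectional fitting relative to DMSO negative control.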

Read-out in assay [8]: Interleukin-8 (IL8), CXCL8 (gene 3576)
The assay can be described thus: BSK_3C_IL8: BioMAP Diversity Plus: 3C Assay for Interleukin-8 (IL8) Biomarker Activity (AID 2283020). As to conditions: primary human endothelial cells (HUVEC); actives raise or lower the signal. A digest of the protocol:
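IL-8 was measured by ELISA in HUVEC cultures 24 h after chemical dosing, with gain or loss of signal fitted relative to DMSO. Parallel SRB total-protein staining tracked overt cytotoxicity.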

Read-out in assay [9]: Monokine induced gamma interferon (MIG), CXCL9 (gene 4283)
The assay can be described thus: BSK_3C_MIG: BioMAP Diversity Plus: 3C Assay for Monokine induced gamma interferon (MIG) Biomarker Activity (AID 2283021).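 For AC50: MIG protein level measured by immunoassay in the treated endothelial cultures.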 As to conditions: primary human endothelial cells (HUVEC); actives raise or lower the signal. A digest of the protocol: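 ELISA measurement of MIG in human umbilical vein endothelial cells 24 h after treatment. Cytotoxicity tracked by SRB staining in parallel cultures; gain or loss of signal fitted relative to DMSO.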

Assay [10] in a line: BSK_3C_SRB: Viability Assessment in the BioMAP Diversity Plus: 3C Assay (AID 2283023).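 Note: cells read 24 h after compound dosing; fitted both ways against DMSO so a hit may be signal rise or drop.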 As to conditions: primary human endothelial cells (HUVEC). A digest of the protocol: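 Overt cytotoxicity is gauged in parallel confluent HUVEC cultures by SRB total-protein staining at the time of biomarker measurement, 24 h after dosing. Gain or loss of signal is fitted versus DMSO.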
Read-out in assay [11]: Matrix Metallopeptidase 1 (MMP1), MMP1 (gene 4312)
The assay can be described thus: BSK_BE3C_MMP1: BioMAP Diversity Plus: BE3C Assay for Matrix Metallopeptidase 1 (MMP1) Biomarker Activity (AID 2283024). To be noted: primary human bronchial epithelial cells; actives raise or lower the signal. The method, boiled down: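 ELISA measurement of MMP-1 after 24 h compound exposure of primary human bronchial epithelial cells. Changes in either direction fitted relative to DMSO; parallel SRB staining checked overt cytotoxicity.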

Assay [12] is described as follows: BSK_3C_Vis: BioMAP Diversity Plus: 3C Assay for Morphology Visualization (AID 2283025).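 For AC50: light microscopy image of cell morphology used as background control.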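 Note: fitted both ways so gain or loss versus DMSO counts.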 To be noted: primary human endothelial cells (HUVEC). A digest of the protocol: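 Light-microscopy visualization of HUVEC cultures at 24 h post-treatment, with DMSO as baseline for bidirectional fitting.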
Read-out in assay [13]: Pselectin, SELP (gene 6403)
The assay can be described thus: BSK_4H_Pselectin: BioMAP Diversity Plus: 4H Assay for Pselectin Biomarker Activity (AID 2283026). As to conditions: primary human endothelial cells (HUVEC); actives raise or lower the signal. A digest of the protocol:
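ELISA of surface P-selectin on HUVEC, 24 h after dosing, with parallel SRB staining (0.1% after 10% TCA fixation, 560 nm) for overt cytotoxicity. Activity fitted in both directions relative to DMSO.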

A short description of assay [14]: BSK_4H_SRB: Viability Assessment in the BioMAP Diversity Plus: 4H Assay (AID 2283027).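 For AC50: curves fitted both ways versus DMSO so AC50 may be loss or gain.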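 Note: cells exposed to compound for 24 h before staining.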 As to conditions: primary human endothelial cells (HUVEC). The method, boiled down: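 HUVEC, 24 h post-dose; 10% TCA fix, 0.1% SRB stain, A560 nm. Total protein = overt cytotoxicity, parallel to biomarker read. Bidirectional fit vs DMSO baseline.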
Assay [15] can be described thus: BSK_BE3C_SRB: Viability Assessment in the BioMAP Diversity Plus: BE3C Assay (AID 2283028). To be noted: primary human bronchial epithelial cells. The method, boiled down: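 SRB total-protein staining (0.1%, after TCA fixation) of chemically dosed human bronchial epithelial primary cells at 24 h; DMSO serves as the negative control for bidirectional curve fitting.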

Read-out in assay [16]: Thrombomodulin, THBD (gene 7056)
The assay can be described thus: BSK_3C_Thrombomodulin: BioMAP Diversity Plus: 3C Assay for Thrombomodulin Biomarker Activity (AID 2283029). As to conditions: primary human endothelial cells (HUVEC); actives raise or lower the signal. A digest of the protocol:
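ELISA measurement of thrombomodulin on HUVEC surface 24 h after chemical dosing; activity fitted in both directions relative to DMSO vehicle.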

Read-out in assay [17]: Urokinase-type plasminogen activator receptor (uPAR), PLAUR (gene 5329)
The assay can be described thus: BSK_4H_uPAR: BioMAP Diversity Plus: 4H Assay for Urokinase-type plasminogen activator receptor (uPAR) Biomarker Activity (AID 2283030). To be noted: primary human endothelial cells (HUVEC); actives raise or lower the signal. A digest of the protocol: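 Endpoint derived via bidirectional curve fitting against DMSO baseline; readout was ELISA detection of uPAR on umbilical vein endothelial cells at 24 h post-treatment, with SRB-stained parallel cultures assessing cytotoxicity.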

Read-out in assay [18]: Vascular endothelial growth factor receptor 2 (Homo sapiens) (UniProt P35968)
The assay can be described thus: BSK_4H_VEGFRII: BioMAP Diversity Plus: 4H Assay for Vascular endothelial growth factor receptor 2 (VEGFR2) Biomarker Activity (AID 2283031).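 For AC50: cell-surface VEGFR2 protein level quantified by ELISA.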 To be noted: primary human endothelial cells (HUVEC); actives raise or lower the signal. The method, boiled down: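 In this multiplexed HUVEC system, biomarker ELISA was performed after 24 h chemical exposure. Parallel SRB staining (TCA fixation, 560 nm) tracked cytotoxicity; DMSO served as baseline.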

Read-out in assay [19]: Human Leukocyte Antigen - DR isotype (HLADR), HLA-DRA (gene 3122)
The assay can be described thus: BSK_BE3C_HLADR: BioMAP Diversity Plus: BE3C Assay for Human Leukocyte Antigen - DR isotype (HLADR) Biomarker Activity (AID 2283032). To be noted: primary human bronchial epithelial cells; actives raise or lower the signal. The method, boiled down:
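Cell-surface HLA-DR ELISA readout at 24 h after dosing in the BE3C primary human lung bronchial epithelial system; gain or loss of signal against DMSO, with parallel sulforhodamine B staining of total protein for overt cytotoxicity.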

For assay [20], the target named is human Vitamin D Receptor (VDR), VDR (gene 7421) (UniProt P11473). The assay can be described thus: ATG_VDR_TRANS: Attagene TRANS-FACTORIAL HepG2 Assay for human Vitamin D Receptor (VDR) (AID 2283022; active = hit-call score of the fitted dose curve at least 0.9, where 1 is the maximum). The method, boiled down: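 Multiplexed TRANS reporter in HepG2; 24 h treatment; reporter mRNA by RT-PCR plus capillary electrophoresis; upregulation scored relative to DMSO.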
Sequence of human Vitamin D Receptor (VDR), VDR (gene 7421) (P11473 whole entry, looked up): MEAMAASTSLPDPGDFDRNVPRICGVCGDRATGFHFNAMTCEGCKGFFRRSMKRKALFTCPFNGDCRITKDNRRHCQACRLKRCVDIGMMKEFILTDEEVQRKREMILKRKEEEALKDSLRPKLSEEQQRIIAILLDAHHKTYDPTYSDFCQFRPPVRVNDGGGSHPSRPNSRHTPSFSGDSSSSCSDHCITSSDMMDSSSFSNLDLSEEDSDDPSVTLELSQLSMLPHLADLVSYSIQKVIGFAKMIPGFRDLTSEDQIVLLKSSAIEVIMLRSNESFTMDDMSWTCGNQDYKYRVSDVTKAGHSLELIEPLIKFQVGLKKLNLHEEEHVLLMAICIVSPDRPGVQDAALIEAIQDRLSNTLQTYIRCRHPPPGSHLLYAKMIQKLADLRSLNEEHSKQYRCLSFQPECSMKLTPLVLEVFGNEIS

Sequence of human Retinoid X Receptor beta (RXRb), RXRB (gene 6257) (P28702 whole entry, looked up, the tested form may be a part): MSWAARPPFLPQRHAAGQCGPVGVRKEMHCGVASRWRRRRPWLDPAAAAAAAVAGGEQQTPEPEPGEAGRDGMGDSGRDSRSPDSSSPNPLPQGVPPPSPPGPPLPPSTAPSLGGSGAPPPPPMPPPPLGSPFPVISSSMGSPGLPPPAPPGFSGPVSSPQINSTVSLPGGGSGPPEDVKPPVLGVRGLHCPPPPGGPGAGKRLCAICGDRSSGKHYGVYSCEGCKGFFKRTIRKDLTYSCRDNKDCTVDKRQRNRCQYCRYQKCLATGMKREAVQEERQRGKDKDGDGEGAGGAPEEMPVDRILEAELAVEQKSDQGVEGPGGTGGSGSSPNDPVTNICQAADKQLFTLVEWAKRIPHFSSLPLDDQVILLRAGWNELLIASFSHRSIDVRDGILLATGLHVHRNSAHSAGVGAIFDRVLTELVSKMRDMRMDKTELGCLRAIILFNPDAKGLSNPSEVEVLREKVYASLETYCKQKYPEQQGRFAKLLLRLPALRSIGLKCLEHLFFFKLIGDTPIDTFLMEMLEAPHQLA
Sequence of E-selectin (Homo sapiens) (P16581 whole entry, looked up): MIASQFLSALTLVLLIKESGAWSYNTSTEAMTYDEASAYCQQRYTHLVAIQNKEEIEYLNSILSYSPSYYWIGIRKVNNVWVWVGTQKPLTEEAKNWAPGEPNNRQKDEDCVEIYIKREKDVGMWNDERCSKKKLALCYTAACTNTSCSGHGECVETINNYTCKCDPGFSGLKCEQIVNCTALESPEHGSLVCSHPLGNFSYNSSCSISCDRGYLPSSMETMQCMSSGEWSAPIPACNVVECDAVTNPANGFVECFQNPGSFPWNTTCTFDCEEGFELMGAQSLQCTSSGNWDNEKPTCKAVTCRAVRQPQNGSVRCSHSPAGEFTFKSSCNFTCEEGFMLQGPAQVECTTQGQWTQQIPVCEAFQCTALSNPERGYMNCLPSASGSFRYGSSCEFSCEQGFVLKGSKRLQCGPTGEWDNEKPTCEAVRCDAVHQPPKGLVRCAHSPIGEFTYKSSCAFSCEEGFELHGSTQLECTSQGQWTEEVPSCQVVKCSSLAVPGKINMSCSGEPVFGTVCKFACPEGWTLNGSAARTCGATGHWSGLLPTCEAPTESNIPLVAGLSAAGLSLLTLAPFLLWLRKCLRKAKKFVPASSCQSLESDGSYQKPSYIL

As to `C[C@@H]1C[C@@H]([C@H](O)CC2CC(=O)NC(=O)C2)C(=O)[C@@H](C)C1`, the result in assay [1], in [2], in assay [15] and in [16] was inactive. Also, the AC50 in assay [3] is 2.4 µM (active); in [4] it was 10.7 µM (active); in [5] it was 8.41 µM (active); in assay [6], 4.06 µM (active); in assay [7], 3.85 µM (active); in assay [8], 6.06 µM (active). For the same compound, the AC50 in [9] is 20.1 µM (active); in assay [10], 4.82 µM (active); in assay [11] it was 2.51 µM (active); in assay [12], 9.24 µM (active); in assay [13] it was 3.9 µM (active); in assay [14], 7.08 µM (active). The AC50 in assay [17] was 4.3 µM (active); in assay [18], 8.73 µM (active); in assay [19], 4.95 µM (active).
Consider `C[C@@H](Oc1ccc(Cl)cc1Cl)C(=O)O`, for which the call in [1], in assay [2] and in assay [20] was inactive.
As for `CCc1ccccc1C`, the result in assay [1], in assay [2] and in assay [20] was inactive.
As to `ClCc1cccnc1`, the result in assay [1], in assay [2] and in assay [20] was inactive.
On to `COc1ccc(OC)c(C=O)c1`, for which the compound was called inactive in [1], in assay [2] and in assay [20].
Consider `CCC(=O)C(CC(C)N(C)C)(c1ccccc1)c1ccccc1` (stereo not given), for which the call in assay [1], in assay [2], in assay [3], in [4], in [5] and in [6] was inactive. Further, the result in [7], in [8], in assay [9], in assay [10], in assay [11] and in assay [12] was inactive. In addition, the result in assay [13], in [14], in [15], in assay [16], in assay [17] and in [18] was inactive. The outcome in [19] was inactive.
In the case of `Nc1ncc([N+](=O)[O-])s1`, the call in [1], in assay [3], in assay [4], in assay [5], in assay [6] and in [7] was inactive. The result in [8], in assay [9], in assay [10], in assay [11], in assay [12] and in assay [13] was inactive. Also, the outcome in [14], in assay [15], in assay [17], in [18] and in assay [19] was inactive.
In the case of `COc1ccccc1OC`, the compound was called inactive in assay [1] and in assay [20].
Take `CCOC(=O)/C=C(C)/C=C/C[C@@H](C)CCCC(C)C`: the AC50 in assay [1] is 26.9 µM (active); in [3], 26.5 µM (active); in assay [4] it was 20 µM (active); in assay [5], 31.2 µM (active); in assay [6], 29.4 µM (active); in assay [7] it was 28.1 µM (active). In addition, the concentration at half-maximal activity (AC50) in assay [9] was 30.8 µM (active); in assay [10] it was 36.4 µM (active); in assay [13], 25.2 µM (active); in assay [14], 34.3 µM (active); in assay [17], 31.8 µM (active); in assay [18] it was 33 µM (active). Moreover, the AC50 in assay [19] is 20 µM (active). For the same compound, the result in assay [8], in assay [20], in [11], in [12] and in assay [15] was inactive.
In the case of `CC(C)OC(=O)Nc1ccccc1`, the call in assay [2] was inactive.
For the compound `CC1(C)Cc2cccc(O)c2O1`, the result in [1], in assay [3], in assay [4], in [5], in assay [6] and in assay [7] was inactive. Moreover, the result in assay [8], in assay [9], in assay [10], in assay [11], in assay [12] and in assay [13] was inactive. In addition, the result in assay [14], in assay [15], in assay [17], in assay [18] and in [19] was inactive.
